High-throughput results as filed in PubChem.
Sampled rows, rich in hits. Any-hit rate of the full collection: about 21%.
Cycloheximide cs = counter-screen hit for Shiga toxin inhibitors, cycloheximide; cell reporter, cycloheximide protein synthesis inhibition counterscreen; max response, %; 300,000 compounds, 12% hits; AID 2314; in the data active means max response mostly above about 13%, no sharp cut-off; inactive means mostly below about 14%; further: read at 38.3 µM for the half of the compounds with a filed dose; 0% is about no effect
Pf growth 96h = P. falciparum growth inhibition at 96 hours; Potency, µM (titrated, usually from 28.7 µM), for inactives: at the top dose activity change, negative = inhibition, actives largely listed as inhibitors; AID 504834; P. falciparum luciferase reporter growth, 96 h; 320,000 compounds, 6.9% hits; further: potency means the concentration at half of the fitted maximal effect; on the % scale 0 is the no-effect control and ±100 the full control effect
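P. falciparum expressing integrated firefly luciferase, in erythrocytes at 2% hematocrit, 0.05% parasitemia, incubated with compounds 96 h at 37 C, 5% CO2. Growth inhibition read as loss of luminescence; two-generation exposure targets delayed-death apicoplast inhibitors.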
Shiga inhibitor = inhibitors of Shiga toxin in Vero cells; AID 2315; inhibition, % at 38.7 µM; Vero cells, Shiga toxin protein synthesis inhibition reporter; 290,000 compounds, 9.2% hits; in the data active means inhibition mostly above about 28%, no sharp cut-off; inactive means mostly below about 43%; further: 0% is about no effect
Pf growth 48h = inhibits P. falciparum growth in the first generation, 48 h; P. falciparum luciferase growth in erythrocytes, 48 h; Potency, µM (titrated, usually from 28.7 µM), without a hit: at the highest dose activity change, negative = inhibition, usual class: inhibitors; 310,000 compounds, 5.9% hits; further: potency means the concentration at half of the fitted maximal effect; on the % scale 0 is the no-effect control and ±100 the full control effect
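Luciferase-expressing parasites in RBCs, 2% Hct / 0.1% parasitemia final; RPMI 1640 + 0.5% Albumax; 37 C, 5% CO2, one generation; luminescence read-out, lower signal = inhibition.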
HCV inh = inhibitors of hepatitis C virus infection | 340,000 compounds, 3.4% hits | Potency, µM (series often up to 41.8 µM), inactives show top-dose activity change, negative = inhibition, most hits filed as inhibitors | AID 651820 | Huh7.5.1 HCVcc-Cre infection, luciferase reporter, 44 h; further: potency means the concentration at half of the fitted maximal effect; on the % scale 0 is the no-effect control and ±100 the full control effect
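HCVcc-Cre virus at an moi near 0.5 was added right after compound to cells cultured 4 h from seeding (1,000 cells/well). Luciferase activity was determined 44 h later, 15 min after substrate addition at RT.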
AMA1 RON2 block = disrupts binding of P. falciparum AMA1 to RON2. AlphaScreen AMA1-biotinylated RON2 peptide binding. Potency, µM (series often up to 58.2 µM), for the others: at the highest dose activity change, negative = inhibition, actives largely listed as inhibitors. 360,000 compounds, 0.2% hits;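 further: potency means the concentration at half of the fitted maximal effect; 0% = vehicle wells and -100% = peptide control; nearly all actives have a fitted effect of over 45% in size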
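AMA1 (3D7) with his tag at 25 nM final met compounds first, then biotinylated RON2 peptide at 25 nM; detection used donor plus acceptor beads, 10 µg/mL apiece, read by AlphaScreen after 30 min at room temperature.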
Active calls of the source: *; i = inactive; u = inconclusive; x = no result shown; [ ] = another dose, or the depositor's remark. Unless noted, the call rests on the fitted dose curve; in most records, active means well fitted curve in the direction sought with a large enough effect; inconclusive means small, poorly fitted or top-dose-only effect, or another doubt; inactive means no such curve, though single readings can be large; an effect the other way counts as inactive or inconclusive.

SMILES | Cycloheximide cs | Pf growth 96h | Shiga inhibitor | Pf growth 48h | HCV inh | AMA1 RON2 block
O=C(Cn1ncc(N2CCOCC2)c(Br)c1=O)c1ccc(Cl)cc1 | 35* | 40% | 80* | 53% | -1% | 14%
CCN(c1ccccc1)S(=O)(=O)c1ccc(NC(=O)c2ccco2)cc1 | -2 | 41% | 3 | 10µM* | -14% | 10%
COc1ccccc1CNC(=O)c1oc2ccc(S(=O)(=O)N3CCOCC3)cc2c1C | -1 | 1% | 19 | u | u | -10%
Cc1cc(NC(=O)CSc2nc3ccccc3c(=O)n2C(C)c2ccccc2)no1 (stereo not drawn) | -4 | 12µM* | -6 | x | u | -5%
Cc1ccc(NC(=S)NNC(=O)c2nn(C)c(C)c2Cl)cc1 | 36* | 167% | 93* | 181% | 30% | 51%
O=C1N[C@@H](Cc2ccccc2)C(=O)N2[C@@H]3N(S(=O)(=O)c4ccccc4)c4ccccc4[C@]3(Br)C[C@@H]12 | x | x | x | x | -3% | 0%
CSc1ccc(C2C(C(=O)c3ccco3)=C(O)C(=O)N2c2nnc(SC)s2)cc1 (stereo not drawn) | 36* | 77% | 75* | 65% | 5% | 51%
O=C(Nc1ccc(F)c(Cl)c1)c1cccnc1 | 14* | 3% | 7 | 52% | 10% | -1%
CCOC(=O)c1ccc(NC(=O)CCOc2ccc(C)cc2)cc1 | -2 | x | -12 | 16% | 4% | -15%
CCn1c(CCNC(=O)c2cccs2)nnc1SCC(=O)Nc1nc(-c2ccccc2)cs1 | 2 | u | 33 | 12µM* | -23% | -13%
COCCCNC(=O)C[C@@H]1C[C@@]2(C(=O)OC)CCCCC=C2N(Cc2ccco2)C1=O | x | x | x | x | x | 12%
CC1=C(C(=O)Nc2ccccc2C(=O)N2CCN(c3ccccc3)CC2)SCCO1 | x | x | x | x | x | -17%
Oc1ccc(O)c(Cc2nc3ccccc3s2)c1 | 32* | -4% | 43* | u | -6% | -29%
CCCOc1cccc(C2C(C(=O)c3ccco3)=C(O)C(=O)N2c2nnc(C)s2)c1 (stereo not drawn) | -5 | -2% | -11 | 10% | 15% | 11%
O=C1CCN(CCc2ccccc2)CCN1[C@H](COc1ccccc1)c1ccccc1 | -1 | u | 10 | -45% | u | u
CCNc1ccc(Br)cc(C(=O)/C=C/c2ccccc2Cl)c1=O | x | x | x | x | 13µM* | -18%
COc1cc(/C=N/NC(=O)c2ccc(Cl)c(S(N)(=O)=O)c2)ccc1OCC(N)=O | -2 | -11% | -9 | 26% | -11% | 0%
CCn1c(CN2CCN(C(c3ccccc3)c3ccccc3)CC2)nc2c1c(=O)n(C)c(=O)n2C | -3 | 3.3µM* | -4 | x | u | 9%
CC#CC(=O)Nc1cc2c(Nc3ccc(F)c(Cl)c3)ncnc2cn1 | -3 | x | -10 | x | x | x
Cc1cc([N+](=O)[O-])nn1CCCC(=O)NCc1ccc(F)cc1 | -2 | u | -12 | 0% | 8% | 3%
O=c1[nH]c(O)c(/C=C2\C=Nc3ccccc32)[nH]1 | 18* | 41% | 13 | 24% | -16% | -10%
CCOC(=O)c1[nH]c2c(c1C)C(=O)CC(c1ccc(OC)c(OC)c1)C2 (stereo not drawn) | -3 | 42% | -22 | u | u | 0%
COc1cc2c(cc1OC)CN(c1ccc3ccccc3n1)CC2 | 42* | u | 88* | 12µM* | 13µM* | -21%
Cc1ccc(NC(=O)CN(C)C(=O)CSc2nc3ccccc3o2)cc1 | 6 | 2% | 3 | 55% | -17% | 3%
N/C(=N\OC(=O)c1ccco1)c1cccnc1 | 34* | 63% | 109* | 44% | -3% | 6%
Cn1c(-c2ccccc2)c(Sc2ccccc2)c2cc(-c3ccc4[nH]ccc4c3)ccc21 | x | x | x | x | x | -5%
COc1ccc(CC(=O)NNC(=O)Cc2ccc(OC)cc2)cc1 | -2 | -5% | 15 | 10% | x | x
